# From the supplement of paper PMC9135407
# “And” between values parts separate entries of the source, which are not always exact repeats. Equal entries are not always repeated. Structures can show the parent of a compound that is named as a salt. About 620 (11%) of roughly 5,800 compounds showed activity. The entries come from a sample that favours actives as a whole. Unmarked numbers belong to inactive results.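 The calls were made as follows: active = score above a cut-off or among the top three wells of a plate; in these data no inactive exceeds 0.85.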
# Tested on: primary human hepatic stellate cells (donor 1)
# Test: scaled lipid accumulation score (0 = DMSO-like, 1 = nortriptyline-like); higher = stronger HSC inactivation (lipid re-accumulation), active = hit call of the paper
# Conditions: 48 h
# Experimental: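 Primary lipid accumulation screen in primary human hepatic stellate cell myofibroblasts (donor 1, passage 8) in 384-well plates. 100 nL of library compound was pin-transferred into 30 µL medium in duplicate, and cells were treated for 48 h. The 'Scaled' score combines distance from plate baseline, toxicity and reproducibility penalties, and is normalised to nortriptyline (positive) and DMSO (negative) controls on each plate. A hit is defined as scaled >0.85 or among the top 3 wells per plate.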
# [1] = library stock concentration: 3.33 mM
# [2] = library stock concentration: 10 mM
# [3] = library stock concentration: 1 mM
# [4] = library stock concentration: 400 uM
# [5] = library stock concentration: 2 mM
smiles,measurement,setting,value
C[C@@H]1O[C@@H](O[C@H]2[C@H](Oc3cc(O)c(C(=O)CCc4ccc(O)cc4)c(O)c3)O[C@H](CO)[C@@H](O)[C@@H]2O)[C@H](O)[C@H](O)[C@H]1O [Naringin Dihydrochalcone],scaled lipid accumulation score,[1],≤ 0
same,scaled lipid accumulation score,[2],0.078
O=C(O)CCC/C=C\C[C@@H]1CO[C@H](C(F)(F)F)O[C@@H]1c1ccccc1O,scaled lipid accumulation score,[2],≤ 0
"CCCCCCCC/C=C\CCCCCCCC(=O)OC[C@H](CO)OC(=O)CCCCCCC/C=C\CCCCCCCC [1,2-Dioleoyl-sn-glycerol]",scaled lipid accumulation score,[3],≤ 0
CCN(CC)CCCC(C)Nc1c2ccc(Cl)cc2nc2ccc(OC)cc12 (centres undefined) [Quinacrine dihydrochloride],scaled lipid accumulation score,[2],0.536
CCN(CC)CCCC(C)Nc1c2ccc(Cl)cc2nc2ccc(OC)cc12 (centres undefined) [Quinacrine 2HCl dihydrate],scaled lipid accumulation score,library stock concentration: 5 mM,0.876 (active)
CCN(CC)CCCC(C)Nc1c2ccc(Cl)cc2nc2ccc(OC)cc12 (centres undefined) [Quinacrine hydrochloride],scaled lipid accumulation score,[2],0.586
CCN(CC)CCCC(C)Nc1c2ccc(Cl)cc2nc2ccc(OC)cc12 (centres undefined) [Quinacrine dihydrochloride dihydrate],scaled lipid accumulation score,,0.288
CCN(CC)CCCC(C)Nc1c2ccc(Cl)cc2nc2ccc(OC)cc12 (centres undefined) [Quinacrine 2HCl],scaled lipid accumulation score,[1],0.307
same,scaled lipid accumulation score,[2],0.325
CCN(CC)CCCC(C)Nc1nc(C)cc(Nc2ccc3nc(C)cc(N)c3c2)n1 (centres undefined),scaled lipid accumulation score,[1],≤ -0.009
same,scaled lipid accumulation score,[2],0.217 and 0.086
c1ccc(-c2[nH]ncc2-c2ccnc3ccccc23)nc1,scaled lipid accumulation score,[3],≤ 0
same,scaled lipid accumulation score,[2],≤ -0.001
CC1=C(/C=C/C(C)=C/C=C/C(C)=C/CO)C(C)(C)CCC1 [Retinol],scaled lipid accumulation score,library stock concentration: 7 mM,≤ 0
same,scaled lipid accumulation score,[2],≤ 0
NC(=O)c1cc[n+](CC2=C(C(=O)[O-])N3C(=O)[C@@H](NC(=O)Cc4cccs4)[C@H]3SC2)cc1 [Cefalonium],scaled lipid accumulation score,,≤ 0
O=NN(CCCl)C(=O)NC1CCCCC1 [Lomustine],scaled lipid accumulation score,[1],0.044
same,scaled lipid accumulation score,library stock concentration: 8.6 mM,0.014
same,scaled lipid accumulation score,[2],≤ 0
CN1CCC(OC(c2ccccc2)c2ccccc2)CC1 [Diphenylpyraline hydrochloride],scaled lipid accumulation score,,0.332
same,scaled lipid accumulation score,library stock concentration: 6.3 mM,0.256
same,scaled lipid accumulation score,[2],0.235
C1[C@@H](N(C)[C@@H]2C1)C[C@@H](OC(c3ccccc3)c4ccccc4)C2.CS(O)(=O)=O (some centres undefined) [Benztropine mesylate],scaled lipid accumulation score,[2],0.873 (active)
CN1C2CCC1CC(OC(=O)C(O)c1ccccc1)C2 (centres undefined) [Homatropine Bromide],scaled lipid accumulation score,[1],≤ 0
same,scaled lipid accumulation score,[2],≤ -0.001
CN1C2CCC1CC(OC(=O)C(O)c1ccccc1)C2 (centres undefined) [Homatropine bromide],scaled lipid accumulation score,[2],≤ 0
CN1[C@@H]2CC[C@H]1C[C@@H](OC(c1ccccc1)c1ccccc1)C2 [Benztropine mesylate],scaled lipid accumulation score,[1],0.003
CN1[C@@H]2CC[C@H]1C[C@@H](OC(c1ccccc1)c1ccccc1)C2 [Cogentin Mesylate],scaled lipid accumulation score,[2],0.598
CN1C2CCC1CC(OC(c1ccccc1)c1ccccc1)C2.CS(=O)(=O)O (centres undefined) [Benztropine mesylate],scaled lipid accumulation score,[2],1.05 (active)
CN1[C@@H]2CC[C@H]1C[C@@H](OC(=O)C(O)c1ccccc1)C2 (mixture of isomers) [DL-Homatropine hydrobromide],scaled lipid accumulation score,[2],0.242
"CN1[C@@H]2CC[C@H]1C[C@@H](OC(=O)C(O)c1ccccc1)C2 (mixture of isomers) [Homatropine hydrobromide (R,S)]",scaled lipid accumulation score,,0.043
CN1[C@@H]2CC[C@H]1C[C@@H](OC(c1ccccc1)c1ccccc1)C2 [Benztropine],scaled lipid accumulation score,library stock concentration: 4.9 mM,0.193
same,scaled lipid accumulation score,[2],0.38
CCOC(=O)Nc1cc(-c2ccc(C)c(NS(C)(=O)=O)c2)nn2c(C)nnc12 [Bromosporine],scaled lipid accumulation score,[1],0.166
same,scaled lipid accumulation score,[2],0.621
CCCCCCCCCCCCCCCCOC[C@H](CO)OC(C)=O [Hexadecyl Acetyl Glycerol],scaled lipid accumulation score,[3],≤ 0
CNC(=O)c1c(F)cccc1Nc1nc(Nc2cc3c(cc2OC)CCN3C(=O)CN(C)C)nc2[nH]ccc12 [listing 1 of 2 here],scaled lipid accumulation score,[2],0.776
CNC(=O)c1ccccc1Nc1nc(Nc2ccc(N3CCOCC3)cc2OC)ncc1Cl,scaled lipid accumulation score,library stock concentration: 80 uM,≤ -0.016
same,scaled lipid accumulation score,[4],≤ -0.016
same,scaled lipid accumulation score,[5],≤ -0.016
same,scaled lipid accumulation score,[1],≤ 0
same,scaled lipid accumulation score,[2],≤ 0 and ≤ -0.016
CNC(=O)c1c(F)cccc1Nc1nc(Nc2cc3c(cc2OC)CCN3C(=O)CN(C)C)nc2[nH]ccc12 [listing 2 of 2 here],scaled lipid accumulation score,[1],0.98 (active)
O=C(c1ccc2c(c1)OCCO2)N1CCCCC1,scaled lipid accumulation score,[2],≤ -0.07
COC(=O)C1=CC[C@@]23CC[C@@H]([C@@](C)(/C=C/C=C(\C)C(=O)O)OC2=O)[C@@]3(OC(C)=O)CC1 [Pseudolaric Acid B],scaled lipid accumulation score,[3],≤ 0
CCCC[C@H](C)C[C@H](O)/C=C/[C@H]1[C@H](O)CC(=O)[C@@H]1CCCCC(CC(=O)O)OC (some centres undefined) [3-methoxy Limaprost],scaled lipid accumulation score,[3],0.012
"CCCCCC(=O)OC[C@H](CO)OC(=O)CCCCC [1,2-Dihexanoyl-sn-glycerol]",scaled lipid accumulation score,[3],0.007
CC(C)(C=O)Cc1cc(C(C)(C)C)c(O)c(C(C)(C)C)c1,scaled lipid accumulation score,[2],0.21 and ≤ -0.006
CC(C)(CO)Cc1cc(C(C)(C)C)c(O)c(C(C)(C)C)c1 [listing 1 of 2 here],scaled lipid accumulation score,[2],0.861 (active)
CC(C)(CO)Cc1cc(C(C)(C)C)c(O)c(C(C)(C)C)c1 [listing 2 of 2 here],scaled lipid accumulation score,[2],0.139
N.N.O=C([O-])C[O-].[Pt+2] [Nedaplatin],scaled lipid accumulation score,library stock concentration: 6.6 mM,0.028
CC(C)[C@@H](O)CC[C@@H](C)[C@H]1CC[C@H]2[C@@H]3CC=C4C[C@@H](O)CC[C@]4(C)[C@H]3CC[C@]12C [24(S)-hydroxycholesterol],scaled lipid accumulation score,library stock concentration: 12.4 mM,0.006
CN(C)Cc1ccc(-c2nc3cccc4c3n2CCNC4=O)cc1,scaled lipid accumulation score,[1],0.037
same,scaled lipid accumulation score,[2],0.491
COc1ccc([C@@H]2CC(=O)c3c(O)cc(O[C@@H]4O[C@H](CO)[C@@H](O)[C@H](O)[C@H]4O[C@@H]4O[C@@H](C)[C@H](O)[C@@H](O)[C@H]4O)cc3O2)cc1O [Neohesperidin],scaled lipid accumulation score,[1],≤ 0
same,scaled lipid accumulation score,[2],0.039
C[C@H](NC(=O)/C(C#N)=C/c1cccc(Br)n1)c1ccccc1,scaled lipid accumulation score,[2],0.586
C[C@H](NC(=O)C(C#N)=Cc1cccc(Br)n1)c1ccccc1,scaled lipid accumulation score,[1],1.05 (active)
CCC[C@H](NC(=O)/C(C#N)=C/c1cccc(Br)n1)c1ccccc1 [Degrasyn (WP1130)],scaled lipid accumulation score,[1],0.369
same,scaled lipid accumulation score,[2],0.703
CC(=O)OCOC(=O)CN(CC(=O)OCOC(C)=O)c1ccccc1OCCOc1ccccc1N(CC(=O)OCOC(C)=O)CC(=O)OCOC(C)=O,scaled lipid accumulation score,[1],≤ -0.009
same,scaled lipid accumulation score,[2],0.697
CC(C)C[C@H](NC(=O)[C@H]1O[C@@H]1C(=O)O)C(=O)NCCCCN=C(N)N,scaled lipid accumulation score,[1],0.177
same,scaled lipid accumulation score,[2],≤ 0 and ≤ -0.07
C=C[C@@]1(C)C[C@@H](OC(=O)CS[C@@H]2C[C@H]3CC[C@@H](C2)N3C)[C@@]2(C)[C@@H]3C(=O)CC[C@@]3(CC[C@@H]2C)[C@@H](C)[C@@H]1O [Retapamulin],scaled lipid accumulation score,[2],0.947 (active)
C=C[C@]1(C)C[C@@H](OC(=O)CS[C@@H]2C[C@H]3CC[C@@H](C2)N3C)[C@]2(C)[C@H](C)CC[C@]3(CCC(=O)[C@H]32)[C@@H](C)[C@@H]1O [Retapamulin],scaled lipid accumulation score,[1],0.412
C=C[C@]1(C)C[C@@H](OC(=O)CSC(C)(C)CNC(=O)[C@H](N)C(C)C)[C@]2(C)[C@H](C)CC[C@]3(CCC(=O)[C@H]32)[C@@H](C)[C@@H]1O [Valnemulin HCl],scaled lipid accumulation score,[1],≤ 0
same,scaled lipid accumulation score,[2],0.491
Clc1ccc(C(c2ccc(Cl)cc2)[n+]2ccn(CC(OCc3ccc(Cl)cc3Cl)c3ccc(Cl)cc3Cl)c2)cc1 (centres undefined) [Calmidazolium chloride],scaled lipid accumulation score,[2],0.037
O=C(NCc1ccc(Cl)c(Cl)c1)O[C@H]1CCc2ccccc21,scaled lipid accumulation score,[3],0.061
O=C(O)CCC(=O)O.O=C(O[C@H]1CN2CCC1CC2)N1CCc2ccccc2[C@@H]1c1ccccc1 [Solifenacin succinate],scaled lipid accumulation score,[2],1.3 (active)
O=C(O[C@H]1CN2CCC1CC2)N1CCc2ccccc2[C@@H]1c1ccccc1 [Solifenacin succinate],scaled lipid accumulation score,[1],0.293
O=C(O[C@H]1CN2CCC1CC2)N1CCc2ccccc2[C@@H]1c1ccccc1,scaled lipid accumulation score,[2],0.352
CC/C=C\C/C=C\C/C=C\CCCCCCCC(=O)O [Linolenic acid (18:3 n-3)],scaled lipid accumulation score,[3],≤ -0.021
CC/C=C\C/C=C\C/C=C\CCCCCCCC(=O)O [.alpha.-Linolenic Acid],scaled lipid accumulation score,[3],0.009
CC(=O)O[C@H]1Cc2ccccc2N(C(N)=O)c2ccccc21,scaled lipid accumulation score,[2],≤ 0
CCCC[P+](CCCC)(CCCC)Cc1ccc(NC(=O)C(Cc2ccc3ccccc3c2)NC(=NC2CCCCC2)NC2CCCCC2)cc1 (centres undefined),scaled lipid accumulation score,[2],0.797
CNCc1ccc(-c2cc(-c3nc(-c4ccc(S(=O)(=O)C(C)C)cc4)cnc3N)on2)cc1 [listing 1 of 2 here],scaled lipid accumulation score,[2],0.254
CNCc1ccc(-c2cc(-c3nc(-c4ccc(S(=O)(=O)C(C)C)cc4)cnc3N)on2)cc1 [listing 2 of 2 here],scaled lipid accumulation score,[1],1.12 (active)
CCCCCCCC/C=C\CCCCCCCC(=O)OCC [Oleic Acid ethyl ester],scaled lipid accumulation score,[3],0.015
O=C(CO)N1CCC(c2n[nH]c(-c3ccc(Cl)cc3)c2-c2ccncn2)CC1,scaled lipid accumulation score,[4],≤ -0.005
same,scaled lipid accumulation score,[5],≤ -0.005
same,scaled lipid accumulation score,[2],≤ -0.005
